Sampled rows, rich in hits. Any-hit rate of the full collection: about 4.1%.
ssDAF12 agonist: activates DAF-12 receptor from parasite S. stercoralis; HEK293 ssDAF-12/GRIP1 lit1-tk-luc reporter, luminescence; % of 3 µM dafachronic acid response; activation, % at 6.8 µM; 370,000 compounds, 1% hits; AID 652126;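 active means activation above the mean over all tested compounds plus 3 SD, cut at about 0.9% in these data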
DAX1 inh-1: NR0B1 (DAX1) inhibition; inhibition, % at 6.75 µM; HEK293 Gal4-DAX1 luciferase reporter, luminescence; P51843; 340,000 compounds, 0.99% hits;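 active means inhibition above the mean over all tested compounds plus 3 SD, cut at about 4.2% in these data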;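 further: inhibition shows as a rise in luminescence from relieved DAX1 repression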
Target sequence (P51843 207-470 limits assumed): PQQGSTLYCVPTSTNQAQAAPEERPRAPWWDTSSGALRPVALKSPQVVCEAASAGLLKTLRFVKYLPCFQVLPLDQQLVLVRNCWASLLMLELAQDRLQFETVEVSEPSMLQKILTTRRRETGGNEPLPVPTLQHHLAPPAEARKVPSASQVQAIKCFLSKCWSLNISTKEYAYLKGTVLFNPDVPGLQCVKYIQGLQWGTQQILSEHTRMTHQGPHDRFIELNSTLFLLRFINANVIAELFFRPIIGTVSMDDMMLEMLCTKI
hgDAF-12 ag: hgDAF-12 agonism, primary luciferase screen; HEK293 GAL4-hgDAF12 UAS-luciferase reporter, agonist luminescence; normalized to butyrate control; activation, % at 6.8 µM; 370,000 compounds, 1.8% hits; AID 687014;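 active means activation above a cutoff set at the mean of all screened compounds plus 3 SD, cut at about 10% in these data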
DAX1 inh-2: inhibitors of DAX1 repression of SF-1 activated StAR promoter; inhibition, % at 6.8 µM; AID 652010; HEK293T StAR-luciferase reporter, SF-1/DAX-1 repression relief; 370,000 compounds, 1.1% hits;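 active means inhibition above the mean over all tested compounds plus 3 SD, cut at about 3.6% in these data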;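 further: higher inhibition means more luminescence from relief of DAX-1 repression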
hcDAF-12 act: activates DAF-12 receptor from parasite H. contortus; HEK293 hcDAF-12 lit1-tk-luc reporter, luminescence; 0% DMSO, 100% Δ7-dafachronic acid; activation, % at 6.8 µM; 370,000 compounds, 1.4% hits; AID 652067;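 active means activation above the mean of all tested compounds plus 3 SD, cut at about 5.5% in these data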
Each line names hits and unclear results; the compound was inactive in the other large screens; ! = not confirmed by another sample.

O=C(NC1CCCCN(Cc2cccc(Cl)c2)C1=O)c1cccs1 (centres undefined)	none (no result: DAX1 inh-1)
CC1CC(C)CN(C(=O)c2cccc(N3C(=O)c4ccccc4C3=O)c2)C1 (centres undefined)	DAX1 inh-2 4.3
Cn1c(N)c(C(=O)COC(=O)CSc2ccccc2)c(=O)n(C)c1=O	DAX1 inh-1 8.5
CCO[C@@H]1OC(C(=O)O)=C[C@H](C2CCCCC2)[C@H]1CCCO	none
COc1ccc(S[C@]2(C(=O)N3CCN(c4ncccn4)CC3)CC(=O)N(c3ccc(Cl)cc3)[C@@H]2c2ccc(OC)cc2)cc1	none (no result: DAX1 inh-1)
Cc1ccsc1C(=O)OCc1nnc(-c2ccccc2)o1	DAX1 inh-2 4.0
CCCC[C@H]1C2CC(OC(=O)Nc3cccc(C(F)(F)F)c3)C(C2)[C@H]2CCCCN21 (some centres undefined)	none (no result: DAX1 inh-1)
Cc1c(P(=O)(c2ccccc2)c2ccccc2)c2ccccc2n1C	none (no result: DAX1 inh-1)
COc1cccc(-c2cnc3c(NC=O)cc(-c4ccc(O)c(OC)c4)cn23)c1	none (no result: DAX1 inh-1)
O=C(CCc1nc(-c2ccccc2F)no1)NCCc1c[nH]c2ccccc12	none (no result: DAX1 inh-1)
O=C1OCC2=C1C(c1ccc(F)cc1)c1cc3c(cc1N2)OCO3 (centres undefined)	DAX1 inh-2 4.2
CC(C)c1nc(N(C)S(C)(=O)=O)nc(-c2ccc(F)cc2)c1/C=C/[C@H](O)C[C@@H](O)CC(=O)O	none (no result: DAX1 inh-1)
C=CCn1c(N)cc(=O)nc1SCC(=O)Nc1ccc(C(=O)OC)cc1	none
CCOC(=O)C1CCN(C(=O)c2ccc(OCC(=O)Nc3ccc(OCC)cc3)c(OC)c2)CC1	DAX1 inh-1 4.2
CN1C(=O)c2cc(NC(=O)Nc3ccccc3)ccc2OC[C@H]2O[C@@H](CC(=O)Nc3cc(F)ccc3F)CC[C@@H]21	none (no result: DAX1 inh-1)
Cc1ccc2c(c1)c1c3n2CCN(CC(N)=O)C3CCC1 (centres undefined)	none
COc1cc([N+](=O)[O-])cc(/C=N/NC(=O)Cn2nccc2C)c1O	DAX1 inh-1 6.0
CC(=O)c1c(C)[nH]c(C(=O)Nc2ccc(Cl)c(S(=O)(=O)N(C)C)c2)c1C	DAX1 inh-1 10.0
COc1cc(-c2cnc3c(NC(C)=O)cc(-c4ccc(N5CCN(C)CC5)cc4)cn23)cc(OC)c1OC	none (no result: DAX1 inh-1)
Cn1c(-c2ccc(C=O)s2)nc2ccccc21	hgDAF-12 ag 12
O=C(NC(=S)NCc1cccnc1)c1cccc2ccccc12	DAX1 inh-1 6.1
CCOC(=O)N1CCN(C(=O)c2cc(-c3ccc(OCC)cc3)nc3ccccc23)CC1	hgDAF-12 ag 12
COc1ccc(Cl)c(-c2cc(C(=O)Nc3ccc(F)cc3)[nH]n2)c1	hgDAF-12 ag 12 (no result: DAX1 inh-1)
O=C(N[C@H]1C[C@@H]2O[C@@H](CO)CC[C@@H]2O[C@@H]1CCc1ccc(-c2cccnc2)cc1)c1cccc(F)c1	none (no result: DAX1 inh-1)
CCCCCCn1cc(CN(C)C2CN(Cc3cn(CCCCCC)nn3)S(=O)(=O)C2)nn1 (centres undefined)	none (no result: DAX1 inh-1)
COc1ccc2[nH]c3c(=O)n(CCCN4CCOCC4)cnc3c2c1	DAX1 inh-1 6.2
COC(=O)c1c(-c2ccccc2)csc1NC1=NS(=O)(=O)c2ccccc21	DAX1 inh-2 3.8
COC(=O)CSc1nc2ccccn2c(=O)c1C=O	ssDAF12 agonist 1.5, hcDAF-12 act 6.3
COCCCN1C(=O)[C@H](CC(=O)NCCCN2CCCC2=O)[C@]2(C(=O)OC)CCCCC=C12	none (no result: DAX1 inh-1)
CCOP(=O)(OCC)C(NC(=O)Nc1ccc(Cl)cc1)C(=O)N(CC)CC (centres undefined)	ssDAF12 agonist 1.5
O=C(N/N=C/c1c[nH]c2ccccc12)c1ccc(Cl)cc1	none
Cc1cc(C)cc(OCC(C)CN2CCC(C(O)(c3ccccc3)c3ccccc3)CC2)c1 (centres undefined)	none (no result: DAX1 inh-1)
COc1ccc2[nH]c(=O)c(CNc3ccccc3OC)cc2c1	DAX1 inh-1 4.5
O=C(N/N=C/c1cccs1)c1cc(-c2ccc3ccccc3c2)n[nH]1	hgDAF-12 ag 11
COC(=O)[C@]12C[C@H](CC(=O)NCc3ccccc3)C(=O)N(CCC3=CCCCC3)C1=C[C@H](COCc1ccccc1)O[C@@H]2C	none (no result: DAX1 inh-1)
CN(C)CCCN1C(=O)c2oc3ccc(F)cc3c(=O)c2C1c1cccnc1 (centres undefined)	hgDAF-12 ag 11
CCOc1ccc(NCc2cc3cc(OC)ccc3[nH]c2=O)cc1	none
CC1Oc2ccccc2N(CC(=O)Nc2ccc3c(c2)OCO3)C1=O (centres undefined)	none
Cc1n[nH]c(C)c1S(=O)(=O)NCCc1ccccc1F	none (no result: DAX1 inh-1)
CC(C)(C)c1ccc(COC(=O)Nc2ccc(F)cc2)cc1	none
CCN(C(=O)Cn1c([N+](=O)[O-])cnc1C)c1ccccc1	ssDAF12 agonist 1.5
COc1ccc(-c2nc(Cn3c(SCc4ccc(C)cc4)nc4ccncc43)c(C)o2)cc1OC	hgDAF-12 ag 11.5
N#Cc1ccc(-c2nc3c4ccccc4ccn3c2CC2CCCCC2)cc1	none (no result: DAX1 inh-1)
CC(=O)c1ccc(NC(=O)CSc2nnc(Cn3c(=O)sc4ccccc43)n2C)cc1	DAX1 inh-1 4.8
O=C(Nc1cnc2ccccc2c1)c1cccc(-n2cnnn2)c1	hcDAF-12 act 6.3
COC(=O)c1ccc(C)c(NC(=O)CN(c2cc(OC)ccc2OC)S(C)(=O)=O)c1	DAX1 inh-2 4.2
CC(=O)Nc1ccc(S(=O)(=O)C(C#N)c2nc3ccccc3nc2NCCCO)cc1 (centres undefined)	DAX1 inh-1 5.3
O=C(CSc1nnc(-c2cccnc2)n1C1CCCCC1)NC1CCCCCC1	none (no result: DAX1 inh-1)
CCOc1ccc(OCC)c(NC(=O)c2ccc(CNc3c(N4CCCC4)c(=O)c3=O)cc2)c1	DAX1 inh-1 6.3
CCNC(=S)NNC(=O)c1csc(CC)c1	DAX1 inh-1 7.0
CCc1cccc(NC(=O)Cn2ncn3c(cc4ccccc43)c2=O)c1	hcDAF-12 act 6.4
COCc1ccc(C(=O)N(C)CC2CCCN(CCc3ccc(OC)cc3)C2)o1 (centres undefined)	DAX1 inh-2 4.5
O=S(=O)(c1cccs1)N1CCC(c2cn3ccccc3n2)CC1	none (no result: DAX1 inh-1)
CC(=O)Nc1ccc(S(=O)(=O)N[C@@H](C)C(=O)OCC(=O)c2ccc(Br)s2)cc1	DAX1 inh-1 8.1
CC(C)Sc1nsc2nc(=O)c(/C=C3\C=Nc4ccccc43)c(N)n12	none
Cc1ccc(S(=O)(=O)Cc2ccc(C(=O)N3CCN(c4ccccn4)CC3)o2)cc1	DAX1 inh-1 4.7
COc1cc2c(cc1C1C(C#N)=C(N)OC3=C1C(=O)CC(C)(C)C3)OCO2 (centres undefined)	DAX1 inh-1 4.9
O=C(c1cc(F)ccc1F)N1CCCC(c2nc(-c3cccs3)no2)C1 (centres undefined)	none (no result: DAX1 inh-1)
Cc1ccccc1NC(=O)COC(=O)/C=C/c1cn(-c2ccccc2)nc1-c1cccnc1	ssDAF12 agonist 1.1
O=C1C=C(N2CCCCC2)C2(CCCCC2)O1	none
O=C(Nc1ccc(F)cc1)OCc1cn(Cc2ccc(C(F)(F)F)cc2)nn1	none (no result: DAX1 inh-1)
Cc1cc2nc(-c3ccccc3)c(Cc3ccsc3)n2c(C)c1Br	ssDAF12 agonist 2.0 (no result: DAX1 inh-1)
CC(=O)NNc1nc(-c2ccc(NC(C)=O)cc2)cs1	none
COc1ccc(Cc2nc3ccc(C(=O)NCc4cc(C)no4)cc3o2)cc1	DAX1 inh-2 3.7
CC(C(=O)NCC1CCCO1)c1ccc([N+](=O)[O-])cc1 (centres undefined)	DAX1 inh-1 5.0
CC(=O)c1ccc(NC(=O)Nc2ccc3c(c2)nc(C)n3C)cc1	DAX1 inh-2 4.0
